Bioassay records as filed in PubChem BioAssay.
This excerpt belongs to a sample that is enriched for hits.
RBX1-CUL1 inh – inhibitors of human ROC1-CUL1 ubiquitin ligase activity | P62877+Q13616 | in vitro K48 di-Ub FRET, acceptor:donor ratio, 45 min | inhibition, % at 10 µM | actives 0.6% (n = 140,000) | AID 1347404; in the data active means inhibition above about 25%
Each line names hits and unclear results; the compound was inactive in the other large screens.

O=C(NCCc1ccccc1C(F)(F)F)c1cc(CN2CCCC(O)C2)on1 (stereo unspecified)	none
COC(=O)c1ccccc1NC(=O)COc1ccc(C2CCCCC2)cc1	none
COc1cccc(-c2cn3c(C(=O)N4CCN(C)C(C)C4)csc3n2)c1 (stereo unspecified)	none
NC(=O)c1sc2nnc(-c3ccco3)c(-c3ccco3)c2c1N	none
O=C1C(=O)N(CNc2ccccc2Cl)c2ccccc21	none
O=C(Nc1ccc(Cl)cc1)OCCSc1nc2ccccc2o1	none
O=C(CN1C(=O)S/C(=C\c2ccc(Cl)cc2)C1=O)Nc1ccc(C(=O)O)cc1	none
O=C(Nc1cccc(Cl)c1)c1ccc(N2CCOCC2)cc1	none
O=C(Nc1ccc(S(=O)(=O)Nc2ccc(Cl)nn2)cc1)c1ccc(COc2cccc(Cl)c2)o1	none
CC1CCN(S(=O)(=O)c2ccc(NC(=O)C(c3ccccc3)c3ccccc3)cc2)CC1	none
CCC(C)NS(=O)(=O)c1cc(C)c(Cl)cc1Cl (stereo unspecified)	none
CCOCCn1c(=O)c2c(nc3n2CCN3c2ccc(C)cc2C)n(C)c1=O	none
Cc1ccc(C(C)C)cc1OCC(=O)N/N=C/c1ccc([N+](=O)[O-])s1	none
C[C@H](O)[C@H](O)C1CN=C2N=C(N)NC(=O)C2N1C(=O)c1cccnc1 (stereo partly specified)	none
CC(=O)NS(=O)(=O)c1ccc(-c2ccc(C=C3C(=O)NC(=S)NC3=O)o2)cc1	RBX1-CUL1 inh 41.5
Cc1cccc(C(=O)N/N=C\c2cc(C)n(-c3c(C)cccc3C)c2C)c1	none
CNCc1ccc(OCc2ccc(Cl)cc2Cl)cc1	none
CCOC(=O)c1ccc(NC(=O)CSc2nnnn2-c2ccc3c(c2)OCO3)cc1	none
O=[N+]([O-])c1ccc(N2CCCCC2)nc1	none
CCN=C1CC=CC=C(C(=O)/C=C/c2ccc3c(c2)OCO3)C1=O	none
O=C(C[n+]1ccc(-c2ccccc2)cc1)c1ccccc1	none
CCc1c(-c2nc(-c3c(C)ncc4c3CCNC4)no2)c(=O)cc(C)n1C	none
O=C(O)CSc1cc(NS(=O)(=O)c2ccc3ccccc3c2)c2ccccc2c1O	RBX1-CUL1 inh 89
O=[N+]([O-])c1sccc1-c1ccsc1	RBX1-CUL1 inh 29.4
CCCCCCCC1=NN2C(=N)/C(=C/c3ccc(OC)c(OC)c3OC)C(=O)N=C2S1	none
Nc1ccc2c(c1)C/C(=C/c1ccco1)C2=O	RBX1-CUL1 inh 30.6
CC(C)Oc1ccc(C(O)=NS(=O)(=O)c2ccc(N)cc2)cc1	none
COc1ccc(-c2nc3c(c(SCC(=O)Nc4ccccc4OC)n2)Cc2cccc(C)c2O3)cc1	none
O=C1C(=O)c2c(C(=O)c3cccs3)coc2-c2ccccc21	none
O=C(O)CN1C(=O)/C(=C/c2ccccc2C(F)(F)F)SC1=S	none
CCOC(=O)c1nnn2c1nc(Cl)c1ccccc12	RBX1-CUL1 inh 79
CCN=C1CC=CC=C(C(=O)/C=C/c2cccc(Cl)c2)C1=O	none
CCc1ccc(S(=O)(=O)c2cnc(SCC(=O)Nc3ccc(OC)cc3OC)[nH]c2=O)cc1	none
COc1ccccc1N=Cc1cc2c(cc1O)OC(=N)C(C#N)C2c1cccc(F)c1 (stereo unspecified)	none
N#Cc1ccccc1CN1C(=O)S/C(=C\c2ccc(-c3ccc(C(=O)O)c(Cl)c3)o2)C1=O	none
C=CCOC(=O)C1C(C)=NC(=O)NC1c1ccc(SC)cc1 (stereo unspecified)	none
CC(C)Oc1ccc(C(=O)NS(=O)(=O)c2ccc(N)cc2)cc1	none
COc1ccc(CCNC(=O)CN(c2ccccc2)S(=O)(=O)c2ccc(OC)c(OC)c2)cc1	none
CN(C)CC1=Nc2ccccc2C1=O	none
COC(=O)C1C(C)=Nc2ncnn2C1c1ccccc1 (stereo unspecified)	none
Cc1cccc(N2C(=S)N(c3ccccc3)C3CS(=O)(=O)CC32)c1 (stereo unspecified)	none
Cc1ccc(-n2c(-c3ccncc3)n[nH]c2=S)cc1	none
CCC1CCc2nc3sc(C(=O)Nc4cccc(C)c4)c(N)c3cc2C1 (stereo unspecified)	none
COC(=O)NC(Nc1ccc(C)cc1)C(Cl)(Cl)Cl (stereo unspecified)	none
O=c1[nH]cc(I)cc1I	none
O=C1CCC(=O)N1c1cccc(Cl)c1	none
COc1cccc(C(=O)NCC2Cc3cc(F)cc(-c4ccccn4)c3O2)c1 (stereo unspecified)	none
Cc1cc(Cl)c2c(ccc3ccccc32)n1	none
O=C(NCC1(c2ccccc2)CCCCC1)Nc1ncn[nH]1	none
CC1=C(C#N)C(=O)N(CC(C)C)C(=O)/C1=C/c1ccc(-c2ccc(Cl)cc2)o1	none
O=C(Cn1c(=O)oc2ccccc21)N1CCCC(CO)(CCOc2ccccc2)C1 (stereo unspecified)	none
O=C1NC(=Nc2cc(Cl)cc(Cl)c2)S/C1=C\c1ccco1	RBX1-CUL1 inh 28
COc1cccc(C(C2C(=O)C=C(C)N(Cc3ccco3)C2=O)N2CCC(C)CC2)c1 (stereo unspecified)	none
COc1c(I)cc(I)cc1/C=C1/C(=O)NN(c2ccc(Cl)cc2)C1=O	RBX1-CUL1 inh 47
CC(C)(Oc1ccc(C2CCCCC2)cc1)C(=O)O	RBX1-CUL1 inh 66
N#CC1C=C(C(=O)O)C(=O)N=C1SCc1ccccc1Cl (stereo unspecified)	RBX1-CUL1 inh 73
CNc1ncc(-c2nc(-c3c(C)ncc4c3CCN(CC3CC3)C4)no2)cn1	none
COc1ccc(CC(=O)Nc2nc3c(s2)CCCC3)cc1	none
CCC(CC)C(=O)N1c2ccccc2C(C)(c2ccccc2)CC1(C)C (stereo unspecified)	RBX1-CUL1 inh 27.8
COc1ccc(CC2=NOC(CNC(=O)c3c(F)cccc3F)C2)cc1 (stereo unspecified)	none
Cn1nccc1C(=O)C#Cc1ccccc1	RBX1-CUL1 inh 62
CCC(Oc1ccc(F)cc1)C(=O)N1CCOCC1 (stereo unspecified)	none
O=C(/C(=C/c1ccccc1)Sc1ccccc1)c1ccc([N+](=O)[O-])o1	none
O=C1c2ccccc2C(=O)N1CN1CCCCCC1	none
Cc1ccc(-c2cc(C(=O)Nc3sc4c(c3C(N)=O)CCC(C(C)(C)C)C4)c3ccccc3n2)o1 (stereo unspecified)	none
Cc1ccc2c(C)c(C(=O)N(Cc3ccccn3)C[C@@H]3CCC(=O)N3)oc2c1C	none
CCc1ccc(C2C(C(=O)c3ccc4c(c3)CC(C)O4)C(=O)C(=O)N2CCOC)cc1 (stereo unspecified)	none
COc1ccccc1CN1CCCC1C(=O)Nc1ccccc1Oc1cccnc1 (stereo unspecified)	none
OCCSc1nc2ccccc2nc1N/N=C/c1ccccc1O	none
O=C(CSc1nnc(Cc2c[nH]c3ccccc23)n1Cc1ccccc1)c1c[nH]c2ccccc12	none
COC(=O)c1cc(-c2ccc(/C=C3/C(=O)NN(c4cccc(Br)c4)C3=O)o2)ccc1Cl	none
O=C(NN=C1CCCCC1)c1n[nH]c2c1CCC2	none
Cc1ccc(NC(=O)CN2C(=O)S/C(=C\c3ccc(-c4cc(C(=O)O)ccc4Cl)o3)C2=O)cc1C	none
COc1ccccc1/C=C1\C(=O)NN(c2cccc(Cl)c2)C1=O	none
Cc1cc(C)n(Cc2nc(-c3c(C)ncc4c3CCN(CC3CC3)C4)no2)n1	RBX1-CUL1 inh 36.9
CN=C1CC=CC=C(C(=O)/C=C/c2cccc(C#N)c2)C1=O	RBX1-CUL1 inh 49.4
Cc1ccc(NC(=O)CN2C(=O)c3ccccc3C2=O)cc1Cl	none
COc1ccc(/C=C2\COc3ccccc3C2=O)cc1OC	none
CCOc1ccc(N2C(=O)/C(=C/c3cccn3C)C(=O)NC2=S)cc1	none
